Menin-MLL FL inh – displaces fluorescein MLL peptide from human menin; Fluorescence polarization, fluorescein-MLL peptide displacement from menin; FP activity change, % at 61.4 µM; 290,000 tested, under 10 active; AID 1766; active = well fitted curve in the direction sought with a large enough effect in the polarisation, not every such curve was filed as active; inconclusive = small, poorly fitted or top-dose-only effect, or effect the other way, or a change in a side signal; inactive = no such curve, though single readings can be large or run the other way; the % refers to the polarisation; also: % of control where 0% means no effect
p53 reactivation – re-activators of mutant p53 | AID 504706 | 320,000 compounds, 0.063% hits | H1299 p53-A138V BP100-luciferase reporter, luminescence, 24 h | Potency, µM (highest dose often 92.2 µM), inactives show at the highest dose activity change, positive = activation, usual class: activators; active = well fitted activation curve with a large enough effect; inconclusive = small, poorly fitted or top-dose-only effect; inactive = no such curve, though single readings can be large or run the other way; also: potency is read from the fitted curve at half-maximal effect; % of control where 0% means no effect; nearly all actives have a fitted effect of over 45% in size
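H1299 (p53-null), stable ts p53-A138V + BP100-Luc; 1000 cells/well, Opti-MEM/10% FBS; cpd 4 pt, 1:5; 24 h, 37 deg C, 5% CO2; detection reagent 10 min RT; luminescence.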
MLL CXXC-DNA inh – MLL CXXC-DNA interaction inhibition | Potency, µM (series often up to 115 µM), for the others: at the top dose activity change, negative = inhibition, hits mostly inhibitors | AID 2662 | 290,000 compounds, 0.037% hits | MLL-CXXC / FITC-HOXA9 DNA fluorescence polarization; active = well fitted inhibition curve with a large enough effect in the polarisation, with a control signal flat, not every such curve was filed as active; inconclusive = small, poorly fitted or top-dose-only effect, or effect the other way, or a change in a side signal; inactive = no such curve, though single readings can be large or run the other way; the % refers to the polarisation; also: potency is read from the fitted curve at half-maximal effect
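Steps: dispense CXXC domain solution (7 uM) → pin compounds or unlabeled HOX-A9 DNA control → 5 min ambient → add FLSN-HOX-A9 solution (50 nM) → spin → 30 min ambient → fluorescence polarization. Tris pH 7.5/NaCl/DTT/BSA buffer.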
ClpP mod – qHTS Assay for Activators of ClpP; 340,000 compounds, 1.9% hits; ATP-dependent Clp protease proteolytic subunit (Bacillus subtilis (strain 168)), P80244; purified B. subtilis ClpP, FRET peptide cleavage, 20 min; Potency, µM (titrated, usually from 57.5 µM), for inactives: top-dose activity change, negative = active; active = well fitted falling curve with a large enough effect; inconclusive = small, poorly fitted or top-dose-only effect; inactive = no such curve, though single readings can be large or run the other way; also: potency is read from the fitted curve at half-maximal effect; the source files actives as falling curves though it sought activators and does not explain the sign; nearly all actives have a fitted effect of over 65% in size
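Buffer: 100 mM Tris/HCl pH8, 100 mM KCl, 0.05% low protease BSA, 2.5% glycerol, 0.01% Tween-20. ClpP 10 microg/mL final; 20 min RT; delta FRET normalized to ADEP and DMSO controls.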
Menin-MLL TR inh – inhibitors of human menin-MLL interaction, mutant MLL peptide. O00255. Menin + Texas Red MLL mutant peptide, fluorescence polarization. Potency, µM (highest dose often 61.6 µM), for inactives: at the top dose FP activity change, negative = inhibition, most hits filed as inhibitors. 270,000 compounds, 0.23% hits. AID 1768; active = well fitted inhibition curve with a large enough effect in the polarisation, with a control signal flat, not every such curve was filed as active; inconclusive = small, poorly fitted or top-dose-only effect, or effect the other way, or a change in a side signal; inactive = no such curve, though single readings can be large or run the other way; the % refers to the polarisation; also: potency is read from the fitted curve at half-maximal effect; % of control where 0% means no effect
Target sequence (O00255 whole entry, looked up): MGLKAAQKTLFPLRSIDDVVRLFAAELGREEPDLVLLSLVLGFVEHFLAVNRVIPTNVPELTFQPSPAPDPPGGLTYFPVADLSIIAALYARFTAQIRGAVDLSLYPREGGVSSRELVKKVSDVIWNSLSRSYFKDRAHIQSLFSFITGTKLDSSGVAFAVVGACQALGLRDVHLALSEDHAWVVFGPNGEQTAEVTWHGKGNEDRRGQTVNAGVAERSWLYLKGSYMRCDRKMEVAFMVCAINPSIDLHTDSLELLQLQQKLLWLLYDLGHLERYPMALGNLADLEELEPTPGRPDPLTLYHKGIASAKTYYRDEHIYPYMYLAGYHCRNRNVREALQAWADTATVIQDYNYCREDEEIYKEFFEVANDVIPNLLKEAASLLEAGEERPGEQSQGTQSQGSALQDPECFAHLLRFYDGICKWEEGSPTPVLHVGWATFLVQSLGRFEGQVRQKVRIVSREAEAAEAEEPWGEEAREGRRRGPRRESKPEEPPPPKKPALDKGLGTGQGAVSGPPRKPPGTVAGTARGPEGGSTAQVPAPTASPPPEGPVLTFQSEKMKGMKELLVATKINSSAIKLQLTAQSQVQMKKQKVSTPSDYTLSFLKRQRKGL
Active calls of the source: *; ? = inconclusive; . = no result shown; ! = not active in a repeat; [ ] = remark or other dose. This is one part of a sample in which hits are shown more often than they occur.

SMILES | Menin-MLL FL inh | p53 reactivation | MLL CXXC-DNA inh | ClpP mod | Menin-MLL TR inh
CCCNC(=O)CSc1nc(-c2cccs2)cc(C(F)(F)F)n1 | 2 | 2% | 8% | -28% | 12%
Cc1cccn2c(=O)c(C(=O)NC3CCCCC3)c(O)nc12 | 0 | 22% | -5% | -13% | -13%
CC1CCN(c2oc(-c3ccc(OCc4ccccc4Cl)cc3)nc2C#N)CC1 | . | . | . | 4% | .
Cc1ccc(-n2nc(CO)c(C(=O)NCCO)n2)cc1 | . | . | . | 8.9µM* | .
CCN(CC)c1ccc2cc(-c3nnc(-c4cccc(Cl)c4)o3)c(=O)oc2c1 | . | . | . | 28µM* | .
Cn1c(CNC(=O)CSc2n[nH]c(-c3ccccc3)n2)nc2ccccc21 | . | . | . | -1% | .
CCCN1C(=O)c2ccccc2NC1c1cc(OC)c(OC)c(OC)c1 (stereo not given) | 2 | 23% | 7% | 18µM* | -4%
COc1cc2c(cc1OC)C(c1ccc(N(C)C)cc1)CC(=O)N2 (stereo not given) | 8 | -5% | 4% | 10µM* | 3%
COc1ccc(C(=O)C2C(=O)C(=O)N(Cc3ccco3)C2c2cccs2)cc1 (stereo not given) | . | . | . | -3% | .
CCOc1ccc(-c2cc(C(=O)NCc3ccccc3Cl)c3ccccc3n2)cc1 | . | . | . | 4% | .
O=c1ccc(/C=C/c2ccccc2)nn1Cc1ccccc1 | 1 | -5% | 25% | 28µM* | 8%
Cc1cccc(C)c1Nc1c(-c2ccsc2)nc2ccc(Cl)cn12 | . | . | . | -19% | .
COC(=O)Cc1[nH]nc2c1C(C1C=CCCC1)C(C#N)=C(N)O2 (stereo not given) | -2 | 28% | 1% | 7.1µM* | 8%
CCc1ccc(C(=O)C[N+]2(C)CCOCC2)cc1 | . | . | . | -1% | .
Cc1ccc(Cn2c(=O)c3c(nc4n3CCN4c3cc(C)cc(C)c3)n(C)c2=O)cc1 | . | . | . | -3% | .
CC(C)c1ccc2[nH]c3c(c2c1)CCCC3=O | 1 | 7% | 1% | . | -3%
Cc1cc(C)n(-c2nc3ccccc3c(=O)n2OCC(=O)N(C)C)n1 | -3 | 3% | 3% | 7.9µM* | -3%
COc1ccc2[nH]c(=O)c(CN(Cc3ccccc3)Cc3nnnn3CC3CCCO3)cc2c1 (stereo not given) | 3 | 3% | 8% | 28µM* | -20%
COc1ccc2oc(C(=O)NCC(c3ccco3)N(C)C)c(C)c2c1 (stereo not given) | . | 3% | . | 28µM* | .
O=C(CCc1nc(-c2ccccc2)c(-c2ccccc2)o1)OCc1ccc(Cl)cc1 | 5 | -1% | 10% | 32µM* | ?
CC(O)[C@@H](O)[C@H]1CNc2nc(N)[nH]c(=O)c2N1 (stereo not given in full) | -2 | . | ? | . | -3%
Cc1cc(C)n(-c2nc(C)c(C)c(=O)n2CC(=O)Nc2ccc(Cl)c(Cl)c2)n1 | . | . | . | 1% | .
COc1ccc(-c2cc(C(F)(F)F)nc(SCC(=O)NCc3cccs3)n2)cc1OC | 5 | -13% | -5% | 25µM* | 0%
CC1=Nc2ccccc2/C1=C(/C)c1c(C)[nH]c2ccccc12 | . | . | . | -1% | .
COc1ccccc1-c1coc2c(CN3CCN(CCO)CC3)c(O)ccc2c1=O | . | . | . | 45% | .
SMILES | Menin-MLL FL inh | p53 reactivation | MLL CXXC-DNA inh | ClpP mod | Menin-MLL TR inh
N#Cc1ccc(NC(=O)COc2ccccc2C(=O)Nc2ccccc2)cc1 | . | . | . | -9% | .
Brc1cccc[n+]1Cc1ccccc1C[n+]1ccccc1Br | . | . | . | -5% | .
N#CCCCS(=O)(=O)c1nnnn1-c1ccc(F)cc1Br | -8 | . | . | . | 4%
Cc1cccn2cc(-c3ccccc3)nc12 | 1 | ? | -2% | 10µM* | -17%
COc1ccc(-c2cc(C(=O)O)c3sc(N4CCCCC4)nc3n2)cc1OC | 5 | -2% | 17% | 10µM* | -1%
Cc1ccccc1Cn1c2ccccc2c2cnn(CC(=O)NCc3cccc(Cl)c3)c(=O)c21 | . | . | . | 22µM* | .
Cc1ccc(S(=O)(=O)N(C)c2ccc(OCc3cccc(C)c3)cc2)cc1 | . | 3% | -3% | 22µM* | .
CCCn1c(=O)c(C)cn2nc(N)nc12 | 5 | . | . | . | 6%[24.8 µM]
CCOc1ccccc1N1C(=O)c2ccccc2N/C1=C\N1CCN(C(=O)c2ccco2)CC1 | . | . | . | 2% | .
O=C(NC1CCCCNC1=O)c1ccc(Cl)cc1 (stereo not given) | -1 | 14% | -7% | 28µM* | 0%
COC(=O)c1ccc(CSc2c(C(C)C)cnc3c2c(=O)n(C)c(=O)n3C)cc1 | . | . | . | -2% | .
O=C1CCCc2c1[nH]c1ccc(CN3CCCCC3)cc21 | -1 | -6% | 11% | 28µM* | -7%
Cc1cn2c(=O)c(S(=O)(=O)NC(C)c3ccccc3)c(C)nc2s1 (stereo not given) | . | . | . | 32µM* | .
CCOC(=O)c1[nH]c2ccc(OC)cc2c1NC(=O)CN1CCN(c2ccccn2)CC1 | 0 | -9% | -1% | . | -1%
CCOC(=O)/C=C1\CN(Cc2ccc(OC)cc2)S(=O)(=O)c2ccc(C(F)(F)F)cc21 | . | . | . | -1% | .
CC1CCN(C(=O)Cn2c(-c3cccs3)cc3cc(Cl)ccc32)CC1 | . | . | . | 35µM* | .
CCOC(=O)Cc1cc(=O)n2[nH]c(-c3ccccc3)cc2n1 | 3 | 14% | -3% | 28µM* | -5%
CCOC(=O)c1c(-c2ccc(F)cc2)csc1/N=C/N(C)C | 0 | -5% | 2% | 25µM* | 1%
CC(NC(=O)c1cnn2c1NC(=C1CC1)C=C2C(F)F)c1ccncc1 (stereo not given) | . | . | . | -15% | .
COc1ccc(-c2nn(-c3ccccc3)cc2/C=N/NC(=O)c2ccc(Br)o2)cc1 | 5 | 1% | 29% | 32µM* | ?
COc1ccc(/C=C/c2nnc(NC(=O)COc3ccc(C)cc3)s2)cc1 | 3 | 4% | 14% | 16µM* | 25%
COc1ccc(N2CCN(c3ccc(N4C(=O)COCC4=O)cc3[N+](=O)[O-])CC2)cc1 | 6 | ? | -11% | 28µM* | -14%
CCC(=O)Nc1cccc2c1C(=O)N(C)C2=O | 1 | -1% | 15% | 25µM* | -18%
CCCC(=O)Nc1nc2c(s1)CC(C(C)(C)C)CC2 (stereo not given) | . | . | . | 1% | .
COc1ccc(-c2nn(-c3ccccc3)cc2/C=N/NC(=O)c2ccc3c(c2)OCO3)cc1 | 6 | 0% | 12% | . | ?
CS(=O)(=O)Nc1cccc(-c2ccc3ncnc(NCCN4CCOCC4)c3c2)c1 | 2 | . | . | . | -2%
O=C1c2ccccc2NC(c2cccc(F)c2)N1Cc1ccco1 (stereo not given) | 4 | -2% | 8% | 18µM* | 9%

Screening results as filed in PubChem.
